High-throughput results deposited in PubChem by National Center for Advancing Translational Sciences (NCATS).
VP16 counter – Gal4-VP16 reporter inhibition counter-screen; Drosophila S2 Gal4-VP16 UAS-luciferase, luminescence, 20 h; Potency, µM (series often up to 53.6 µM), for inactives: at the top dose activity, negative = inhibition, actives largely listed as inhibitors; hit rate 3.5% among 310,000;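 note: Gal4-VP16 expression switched on by copper sulfate through the metallothionein promoter; nearly all actives have a fitted effect of over 50% in size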
Tau fibril FP – inhibitors of human tau fibril formation | AID 1468 | Potency, µM (titrated, usually from 57.7 µM), without a hit: top-dose activity, negative = inhibition, actives largely listed as inhibitors | hit rate 0.39% among 280,000 | K18 P301L tau heparin fibrillization, Alexa594 FP, 6 h; note: nearly all actives have a fitted effect of over 55% in size
Target sequence (P10636 561-689 P618L limits assumed): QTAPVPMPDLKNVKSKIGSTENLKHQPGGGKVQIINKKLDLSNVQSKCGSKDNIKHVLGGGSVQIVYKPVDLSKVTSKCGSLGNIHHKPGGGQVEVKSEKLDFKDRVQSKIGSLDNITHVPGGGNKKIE
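Compound effects on tau fibrillization are measured by Alexa 594 fluorescence polarization (ex 555, em 632 nm). K18 P301L tau is used at 15 uM with 0.24 uM labeled tracer, and 20 uM heparin induces aggregation over 6 hr at 37 C.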
Tau fluor counter – counter-screen for tau fibril formation inhibitors. hit rate 0.93% among 280,000. Potency, µM (highest dose often 57.7 µM), inactives show top-dose activity change, negative = decrease. tau K18 P301L Alexa594 fluorescence, heparin fibrillization; note: nearly all actives have a fitted effect of over 55% in size
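Human tau K18 P301L (15 uM unlabeled, 0.24 uM Alexa 594-labeled) in 100 mM sodium acetate pH 7 with 20 uM heparin, 6 hr at 37 C. ThT 30 uM added, 1 hr ambient; Alexa 594 FP and total fluorescence read at 555/632 nm.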
RORgamma inh – ROR gamma (mouse) transcription inhibition; P51450; Drosophila S2 Gal4-RORgamma UAS-luciferase reporter, 20 h; Potency, µM (top dose mostly 53.6 µM), for the others: at the highest dose activity change, negative = inhibition, hits mostly inhibitors; hit rate 5.4% among 310,000; note: nearly all actives have a fitted effect of over 60% in size
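Luciferase reporter read in Schneider cells carrying Gal4-RORγ (mouse) and UAS-Photinus luciferase; cells given compound 1 h before 700 uM copper sulfate induction, then incubated 20 h at ambient temperature.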
Tau ThT inhib – inhibitors of human tau fibril formation, thioflavin T binding; Potency, µM (series often up to 57.4 µM), for the others: at the highest dose activity, negative = inhibition, actives largely listed as inhibitors; AID 1460; recombinant tau K18 P301L (four-repeat tau fragment), heparin-induced fibrillization, ThT fluorescence; P10636; hit rate 2.1% among 270,000; note: nearly all actives have a fitted effect of over 55% in size
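Aggregation was driven by heparin (20 uM final) acting on recombinant tau […] bearing P301L in 100 mM sodium acetate pH 7; fibrils were detected with Thioflavin T.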
Active calls of the source: *; ? = inconclusive; / = not tested or not shown; [ ] = dose if it differs, or a comment. This is a sample that favours compounds with a hit; in the whole collection about 7.3% have one here. Calls come from the whole dose curve; as a rule, active = well fitted curve in the direction sought with a large enough effect; inconclusive = small, poorly fitted or top-dose-only effect, or another doubt; inactive = no such curve, though single readings can be large; an effect the other way counts as inactive or inconclusive. % is set by controls: 0 for no effect and ±100 for the full control effect; potency is the fitted concentration of half-maximal effect.

SMILES	VP16 counter	Tau fibril FP	Tau fluor counter	RORgamma inh	Tau ThT inhib
CCCCOc1ccc(/C=N/NC(=O)C2CCCNC2=O)cc1 (centres undefined)	9%	1%	-2%	-1%	-10%
O=S(=O)(O)c1ccc2c(c1)-c1nc-2nc2[nH]c(nc3nc(nc4[nH]c(n1)c1ccc(S(=O)(=O)O)cc41)-c1ccc(S(=O)(=O)O)cc1-3)c1ccc(S(=O)(=O)O)cc21	-24%	/	/	-39%	/
S=c1[nH]c2ccc(Cl)cc2[nH]1	7%	-8%	-1%	-3%	-1%
COc1ccc(C2=NCCc3cc(OC)c(OC)cc32)cc1OC	6.3µM*	-3%	-3%	-7%	-6%
COc1cccc(C2NC(c3cccc(OC)c3O)C(C)C(=O)C2C)c1O (centres undefined)	4.5µM*	-2%	-5%	3.2µM*	-9%
CCC1CCCCN1CC(=O)Nc1cc(C)nn1-c1nc(C)cc(C)n1 (centres undefined)	1.3µM*	0%	5%	0.4µM*	-3%
Cc1cc(C)cc(-n2ccn(CC(=O)Nc3ccccc3F)c(=O)c2=O)c1	/	-6%	-4%	/	?
CCN(CC)c1ccc(/C=N/NC(=O)c2ccoc2C)cc1	?	-3%	?	20µM*	10µM*
CC[C@H](C)[C@H](NC(=O)[C@H](Cc1ccc(O)cc1)NC(=O)CNC(=O)[C@@H]1CCCN1C(=O)[C@H](CC(=O)O)NC(=O)[C@@H](N)CS)C(=O)NCC(=O)N[C@@H](CO)C(=O)N[C@@H](CCCN=C(N)N)C(N)=O	1%	/	/	0%	/
COc1ccc(C)cc1NS(=O)(=O)c1cc2c3c(c1)CC(=O)N3CCC2	/	-4%	-9%	/	-3%
CCC(=O)Nc1cc2nn(-c3ccc(OC)cc3)nc2cc1C	?	1%	-3%	?	-19%
Cc1cc(C)c(C(=O)/C=C/c2cccc3ccccc23)c(=O)[nH]1	13µM*	5%	-3%	?	?
COc1ccc2cc3[n+](cc2c1OC)CCc1cc2c(cc1-3)OCO2	?	-10%	-9%	?	18µM*
O=C1NN=COc2ccccc21	-5%	5%	-3%	13µM*	-8%
Cc1cc(C)nc(N/N=C/c2ccc(Cl)cc2)n1	-11%	5%	6%	10%	-4%
COc1ccc2[nH]c(O)c(N=NC(=O)Cc3cccs3)c2c1	-2%	14%	?	17%	16µM*
COc1ccc(-c2nc3cnc(N(C)C)nc3n(CCC#N)c2=O)cc1	6%	/	/	-4%	/
CC(NC(=S)Nc1ccc(OC(F)F)c(Cl)c1)C(C)(C)C (centres undefined)	13µM*	-14%	-29%	2.8µM*	0%
S=C(Nc1ccc(Cl)c(Cl)c1)N1CCN(c2ccccn2)CC1	-9%	/	/	-28%[1.91 µM]	/
O=C(NCc1ccc(Cl)cc1)C1CCN(c2nn3cc(-c4ccc(F)cc4)nc3s2)CC1	/	?	-1%	/	?
CC(C)OC(=O)CSc1nc2ccccc2s1	7%	-6%	-6%	3%	-1%
Cc1ccc(N2C(=O)c3ccc(C(=O)N4CCN(c5cccc(C)c5C)CC4)cc3C2=O)cc1	20µM*	-6%	-6%	?	-5%
CC1(O)C(=O)C=C2C=C3CCCN3C=C2C1=O (centres undefined)	0%[10 µM]	-16%[11.6 µM]	-26%[11.6 µM]	3%[10 µM]	?
CCC(C)N(NC(C)=O)c1nc(Cl)nc(NC(C)C)n1 (centres undefined)	?	-5%	-2%	11µM*	3%
CCOC(=O)C1=C(CN2CCN(c3ccc(Cl)cc3)CC2)NC(=O)NC1c1ccc(F)cc1 (centres undefined)	/	3%	-17%	/	-9%
N#Cc1c(Nc2ccccc2)s[nH]c1=O	11µM*	16µM*	?	?	/
CCOc1cc(-c2cc(-c3ccc(N)cc3)nc(N)c2C#N)ccc1O	-4%	?	14µM*[quencher]	-22%	?
Cc1c(Cl)cccc1NC(=S)NCc1ccccc1Cl	1.6µM*	3%	6%	1.1µM*	2%
COC(=O)c1cc2c(-c3ccccc3)cc3ccccn3c-2c1C(=O)OC	4%	10%	?	4%	16µM*
C=CCNC(=S)NNC(=O)CCC(O)CCCCC (centres undefined)	-16%	1%	-13%	10µM*	-8%
